This is an account of results in PubChem BioAssay (NCATS).

Broadly, the AC50 is the midpoint of the concentration-response curve, whichever way the signal moves.

For experiment [1] the following is noted: Ebola virus entry assay, green fluorescence channel.
For experiment [2] the following is noted: Ebola virus entry assay, blue channel fluorescence.
The conditions of experiment [3]: Ebola virus entry assay, green fluorescence channel. This is another data set of the same source.
For experiment [4] the following is noted: Ebola virus entry assay, ratio channel readout.
For experiment [5] the following is noted: Ebola virus entry assay, blue channel fluorescence. The source holds these as a separate data set.
The conditions of experiment [6]: Ebola virus entry assay, ratio channel.

Values without a mark were called inactive. For part of these data: Results with a measured potency or affinity are listed apart. Active and inactive are the calls of the source.
Wherever efficacy is given: 0% is about no effect.

With `COc1ccc2nc(S(=O)Cc3ncc(C)c(OC)c3C)[nH]c2c1` (stereo not drawn), the efficacy in experiment [1] is 22.2%. Also, the outcome in experiment [2], in experiment [3], in experiment [4], in experiment [5] and in experiment [6] was inactive.
Regarding `O[C@@H](CNC[C@H](O)[C@H]1CCc2cc(F)ccc2O1)[C@@H]1CCc2cc(F)ccc2O1`, in experiment [1], the efficacy is -189%. Further, the AC50 in experiment [2] is 11.2 µM (active); in experiment [5], 7.94 µM (active); in experiment [6], 3.55 µM (active). The compound was classed as inactive in experiment [3] and in experiment [4].
`CC(C)C[C@H](NC(=O)[C@H](Cc1ccccc1)NC(=O)c1cnccn1)B(O)O`: the efficacy in experiment [1] is -28.6%. Besides, the compound was classed as inactive in experiment [2], in experiment [3] and in experiment [4]. Further, the AC50 is 0.0794 µM (active) in experiment [5] and 1.26 µM (active) in experiment [6].
As to `CN(C)c1ccc(O)c2c1C[C@H]1C[C@H]3[C@H](N(C)C)C(=O)C(C(N)=O)=C(O)[C@@]3(O)C(=O)C1=C2O`, the efficacy in experiment [1] is 116%. Moreover, the compound was called inactive in experiment [2], in experiment [3], in experiment [4], in experiment [5] and in experiment [6].
Consider `CCC1=C[C@@H]2CN(C1)Cc1c([nH]c3ccccc13)[C@@](C(=O)OC)(c1cc3c(cc1OC)N(C)[C@H]1[C@@](O)(C(=O)OC)[C@H](OC(C)=O)[C@]4(CC)C=CCN5CC[C@]31[C@@H]54)C2`, for which, in experiment [1], the efficacy was -100%. Moreover, the AC50 in experiment [2] was 0.112 µM (active); in experiment [5], 7.94 µM (active); in experiment [6], 2.51 µM (active). Further, the compound was classed as inactive in experiment [3] and in experiment [4].
In the case of `Cc1nc(Nc2ncc(C(=O)Nc3c(C)cccc3Cl)s2)cc(N2CCN(CCO)CC2)n1`, in experiment [1], the efficacy was 82.9%. Moreover, the outcome in experiment [2], in experiment [3] and in experiment [4] was inactive. The AC50 in experiment [5] was 8.91 µM (active); in experiment [6], 7.94 µM (active).
For `CN(C)c1cc(NC(=O)CNC(C)(C)C)c(O)c2c1C[C@@H]1C[C@H]3[C@H](N(C)C)C(=O)C(C(N)=O)=C(O)[C@@]3(O)C(=O)C1=C2O`, the efficacy in experiment [1] is 47.7%. Moreover, the result in experiment [2], in experiment [3] and in experiment [4] was inactive. Also, the AC50 in experiment [5] and in experiment [6] was 8.91 µM (active) in each case.
For the compound `O=C(c1ccc(OCCN2CCCCC2)cc1)c1c(-c2ccc(O)cc2)sc2cc(O)ccc12`, in experiment [1], the efficacy is -297%. Besides, the AC50 in experiment [2] was 6.31 µM (active); in experiment [4], 5.02 µM (active); in experiment [5], 0.708 µM (active). The compound was classed as inactive in experiment [3] and in experiment [6].
Regarding `CCN(CC)CCCC(C)Nc1ccnc2cc(Cl)ccc12` (stereo not drawn), in experiment [1], the efficacy is 34.3%. Further, the half-maximal activity concentration (AC50) in experiment [2] was 3.98 µM (active); in experiment [4] it was 2.82 µM (active); in experiment [5] it was 1.26 µM (active); in experiment [6], 1.12 µM (active). Besides, in experiment [3], the compound was called inactive.
Turning to `CC(=O)O[C@]1(C(C)=O)CC[C@H]2[C@@H]3C=C(C)C4=CC(=O)CC[C@]4(C)[C@H]3CC[C@@]21C`, the efficacy in experiment [1] is 20%. The compound was called inactive in experiment [2], in experiment [3], in experiment [4], in experiment [5] and in experiment [6].
With `C[C@](N)(Cc1ccc(O)c(O)c1)C(=O)O`, the efficacy in experiment [1] is 20.7%. For the same compound, the result in experiment [2], in experiment [3] and in experiment [4] was inactive. The AC50 in experiment [5] was 15.8 µM (active); in experiment [6], 22.4 µM (active).
`CC(=O)O[C@@]12CO[C@@H]1C[C@H](O)[C@@]1(C)C(=O)[C@H](O)C3=C(C)[C@@H](OC(=O)[C@H](O)[C@@H](NC(=O)OC(C)(C)C)c4ccccc4)C[C@@](O)([C@@H](OC(=O)c4ccccc4)[C@H]21)C3(C)C`: in experiment [1], the efficacy is 57.5%. Moreover, the compound was classed as inactive in experiment [2], in experiment [3], in experiment [4] and in experiment [5]. In experiment [6], the half-maximal activity concentration (AC50) was 20 µM (active).
As for `CCCCc1oc2ccc(NS(C)(=O)=O)cc2c1C(=O)c1ccc(OCCCN(CCCC)CCCC)cc1`, the efficacy in experiment [1] was -249%. For the same compound, the AC50 is 7.08 µM (active) in experiment [2], 0.891 µM (active) in experiment [5] and 0.891 µM (active) in experiment [6]. The outcome in experiment [3] and in experiment [4] was inactive.
Turning to `CN(C)CCOC(C)(c1ccccc1)c1ccccn1` (stereo not drawn), in experiment [1], the efficacy was 20.1%. The result in experiment [2], in experiment [3] and in experiment [4] was inactive. Besides, the AC50 in experiment [5] was 15.8 µM (active); in experiment [6] it was 14.1 µM (active).
For the compound `CC(N)C12CC3CC(CC(C3)C1)C2` (stereo not drawn), the efficacy in experiment [1] is 56.9%. Moreover, the compound was classed as inactive in experiment [2], in experiment [3] and in experiment [4]. Besides, the concentration at half-maximal activity (AC50) in experiment [5] and in experiment [6] was 28.2 µM (active) throughout.
Take `CN1CCC[C@@H]1CCO[C@](C)(c1ccccc1)c1ccc(Cl)cc1`: the efficacy in experiment [1] was -151%. The AC50 in experiment [2] was 3.55 µM (active); in experiment [4], 3.17 µM (active); in experiment [5], 1.78 µM (active); in experiment [6], 1.41 µM (active). Also, the outcome in experiment [3] was inactive.
`CCCC(=O)Nc1ccc(OCC(O)CNC(C)C)c(C(C)=O)c1` (stereo not drawn): in experiment [1], the efficacy was 8.06%. The outcome in experiment [2], in experiment [3], in experiment [4], in experiment [5] and in experiment [6] was inactive.
In the case of `CCN(CC)CCNC(=O)c1cc(Cl)c(N)cc1OC`, in experiment [1], the efficacy was -12.5%. The compound was classed as inactive in experiment [2], in experiment [3], in experiment [4], in experiment [5] and in experiment [6].
For `CNC1(C)C2CCC(C2)C1(C)C` (stereo not drawn), the efficacy in experiment [1] is 20.8%. Moreover, the outcome in experiment [2], in experiment [3], in experiment [4] and in experiment [6] was inactive. Further, the AC50 in experiment [5] was 39.8 µM (active).
`CCCN(CCC)S(=O)(=O)c1ccc(C(=O)O)cc1`: the efficacy in experiment [1] is -17.8%. In addition, the call in experiment [2], in experiment [3], in experiment [4], in experiment [5] and in experiment [6] was inactive.
For the compound `CCCc1cc(=O)[nH]c(=S)[nH]1`, the efficacy in experiment [1] was 10.6%. Moreover, the compound was called inactive in experiment [2], in experiment [3], in experiment [4], in experiment [5] and in experiment [6].
On to `CCc1nc(N)nc(N)c1-c1ccc(Cl)cc1`, for which the efficacy in experiment [1] is 26.9%. For the same compound, the outcome in experiment [2], in experiment [3], in experiment [4] and in experiment [6] was inactive. In addition, the AC50 in experiment [5] was 39.8 µM (active).
Regarding `NC[C@H](O)c1ccc(O)c(O)c1`, the efficacy in experiment [1] is 112%. Moreover, the compound was classed as inactive in experiment [2], in experiment [3] and in experiment [4]. Also, the AC50 in experiment [5] was 12.6 µM (active); in experiment [6], 7.94 µM (active).
